Source: PubChem BioAssay
This is a sample that favours compounds with a hit; in the whole collection about 0.93% have one here.
TRPML1 ag: agonists of human TRPML1 channel | Q9GZU1 | TRPML1-expressing cells, Ca2+ dye fluorescence, FDSS | activation, % (concentration not given with the values) | 410,000 compounds, 0.12% hits | AID 624414; in the data active means activation above about 50%; further: 0% is about no effect
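Tetracycline-induced TRPML1-DL cells are seeded and incubated overnight before loading with a no-wash Ca2+ dye and quencher. Agonist activity is taken from the 110 s fluorescence read following compound pin-transfer on an FDSS, before EC80 54-4 challenge.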
TRPML1 inh: inhibitors of human TRPML1 channel; AID 624415; TRPML1-inducible cells, Ca2+ dye fluorescence, FDSS; stronger effect = lower value; inhibition of EC80 agonist-evoked calcium signal; 390,000 compounds, 0.02% hits; activity change, negative = inhibition, % (no concentration beside the values); in the data active means activity change below about -50%;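 further: stimulus is agonist 54-4 at its EC80 concentration; on the % scale 0 is the no-effect control and ±100 the full control effect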
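Tet-induced TRPML1-DL cells loaded with Ca8 no-wash calcium dye were read kinetically on FDSS. Compound addition was followed by EC80 agonist 54-4 (4 uM final); inhibition was read over 110 s.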
TRHR enhancer: TRH receptor (human) allosteric enhancement | TRHR cells, fluo-8 calcium fluorescence, EC20 TRH enhancement | enhancement, % at 2 µM | 360,000 compounds, 0.66% hits; in the data active means enhancement above about 30%; further: 0% is about no effect
Target sequence (P34981 whole entry, looked up): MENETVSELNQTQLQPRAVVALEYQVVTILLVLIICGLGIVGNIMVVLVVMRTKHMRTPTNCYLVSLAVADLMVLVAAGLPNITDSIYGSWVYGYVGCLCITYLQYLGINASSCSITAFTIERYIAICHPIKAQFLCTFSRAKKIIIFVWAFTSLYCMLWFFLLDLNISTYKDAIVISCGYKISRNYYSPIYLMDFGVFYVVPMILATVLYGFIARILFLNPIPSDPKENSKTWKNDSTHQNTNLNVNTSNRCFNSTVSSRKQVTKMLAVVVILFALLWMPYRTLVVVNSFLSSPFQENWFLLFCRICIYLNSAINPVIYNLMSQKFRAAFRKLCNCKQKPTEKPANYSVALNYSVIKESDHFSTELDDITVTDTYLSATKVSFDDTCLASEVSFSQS
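Enhancer read-out: after compound pinning and an initial kinetic agonist-mode read, an EC20 of TRH (10 nM final) was injected and fluo-8 calcium signal (Ex 480/Em 530) followed at 1 s/cycle for 100 cycles in TRHR-expressing cells.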
PTHR1 ag: agonists of human PTHR1 parathyroid hormone receptor | HEK293 GP2 PTHR1 cells, GloSensor cAMP luminescence, 1 h | Potency, µM (series often up to 115 µM), for the others: top-dose activation, most hits filed as activators | 410,000 compounds, 0.075% hits | AID 743266; further: potency means the concentration at half of the fitted maximal effect; nearly all actives have a fitted effect of over 55% in size
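HEK-293-derived GP2 cells expressing PTHR1 and a GloSensor cAMP reporter, 3,000/well, plated overnight, given luciferin plus IBMX (each 0.5 mM as added) for 1 h at 37 °C, then compound for 1 h at 37 °C. Luminescence was read after 15 min at room temperature.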
TRHR agonist: TRH receptor (human) agonism. P34981. TRHR cells, calcium flux fluo-8, FDSS agonist mode. activation, % at 2 µM. 360,000 compounds, 0.18% hits; in the data active means activation above about 30%; further: 0% is about no effect
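Steps: seed TRHR cells overnight; add fluo-8 no-wash Ca dye, RT 30 min–1.5 h; record 10 s baseline; pin-transfer compounds; monitor fluorescence 1 cycle/s for the agonist window. Calcium increases flag candidate agonists.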
HEK293 tox: cytotoxicity counter-screen for GLP-1 receptor inverse agonists | HEK293 cAMP-luciferase reporter cells, luminescence, 24 h | Potency, µM (highest dose often 38.3 µM), for the others: top-dose activity change, negative = inhibition, hits mostly inhibitors | 410,000 compounds, 0.13% hits | AID 624418;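 further: loss of luciferase light is scored as toxicity; potency means the concentration at half of the fitted maximal effect; on the % scale 0 is the no-effect control and ±100 the full control effect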
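Step one: seed cells (200 cells/uL, DMEM with 10% Nu serum, 1% pen-strep). Step two: 12-hour incubation at 37 deg C. Step three: pin 23 nL compound, incubate 24 hr. Step four: add luciferase reagent, read luminescence 12 min later.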
* marks the source's active call; other numbers are inactive results. Unless noted, the call rests on the fitted dose curve; in most records, active means well fitted curve in the direction sought with a large enough effect; inconclusive means small, poorly fitted or top-dose-only effect, or another doubt; inactive means no such curve, though single readings can be large; an effect the other way counts as inactive or inconclusive.

Results for C#CCn1c(=NC(=O)c2ccccc2[N+](=O)[O-])sc2cc(S(C)(=O)=O)ccc21 ?
TRPML1 ag: -1; TRPML1 inh: 6; TRHR enhancer: 30*; PTHR1 ag: inactive; TRHR agonist: 0; HEK293 tox: -16%

What do the screens show for `O=C(C[N+]1(CC(O)c2ccccc2)CCCCC1)c1ccccc1` (centres undefined)?
TRPML1 ag: 0

How did CCOc1ccc(C(=O)c2cn(Cc3ccccc3)c3c(F)cc(F)cc3c2=O)cc1 do in these assays?
TRPML1 ag: 3; TRPML1 inh: 42; TRHR enhancer: 33*; PTHR1 ag: inactive; TRHR agonist: -1; HEK293 tox: -4%

What do the screens show for `CCOC(=O)CCCCNCc1ccccc1`?
TRPML1 ag: 0; TRPML1 inh: -17; TRHR enhancer: 30*; PTHR1 ag: inactive; TRHR agonist: 0; HEK293 tox: 5%

How did CC(=O)Nc1ccc(SC[C@H](Cc2ccccc2)N2CC[C@@H](N)CCC2=O)cc1 do in these assays?
TRPML1 ag: 0

How did O=C(c1ccccc1)c1cc([N+](=O)[O-])ccc1N1CCOCC1 do in these assays?
TRPML1 ag: -1; TRPML1 inh: -4; TRHR enhancer: -3; PTHR1 ag: inactive; TRHR agonist: -1; HEK293 tox: 11µM*

What do the screens show for `Nc1cnn(Cc2ccc(F)cc2)c1`?
TRPML1 ag: 1; TRPML1 inh: 5; TRHR enhancer: -3; PTHR1 ag: -31%; TRHR agonist: 0; HEK293 tox: -1%

How did CCCC[C@H]1CCCO[C@@](C(=O)NCc2ccccn2)(C(F)(F)F)C1 do in these assays?
TRPML1 ag: 1; TRPML1 inh: -4

What do the screens show for `CC(C)C[C@H](NC(=O)N1CC(=O)Nc2ccccc21)C(=O)N[C@H](C(=O)O)c1ccccc1`?
TRHR enhancer: 33*; PTHR1 ag: -33%; TRHR agonist: 0; HEK293 tox: 0%

Results for CC(C)C1C(=O)CC(c2ccccc2)NC1c1ccccc1 (centres undefined) ?
TRHR enhancer: 1; PTHR1 ag: inactive; TRHR agonist: -1; HEK293 tox: -17%

What do the screens show for `CC(C)(C)n1ncc2c(=O)n(Cc3c(F)ccc(F)c3Cl)cnc21`?
TRPML1 ag: 3; TRPML1 inh: -5

How did CC(C)NCC(O)c1ccc(O)c(O)c1 (centres undefined) do in these assays?
TRPML1 ag: -1; TRPML1 inh: 6; TRHR enhancer: 36*; PTHR1 ag: inconclusive; TRHR agonist: 0; HEK293 tox: -14%

Results for CC(C)(C)n1ncc2c(=O)n(Cc3cccc(OC(F)(F)F)c3)cnc21 ?
TRPML1 ag: 1; TRPML1 inh: 17

Results for CC1(C)C2([N+](=O)[O-])CN3CC1([N+](=O)[O-])CN(C2)C3C(O)C(O)C(O)CO (centres undefined) ?
TRPML1 ag: 1; TRPML1 inh: -9; TRHR enhancer: 31*; PTHR1 ag: inconclusive; TRHR agonist: 1; HEK293 tox: -2%

What do the screens show for `CCc1c(C(=O)NCc2ccccc2Cl)[nH]c(C)c1C(C)=O`?
TRPML1 ag: 0; TRPML1 inh: -9; TRHR enhancer: -1; PTHR1 ag: inactive; TRHR agonist: 0; HEK293 tox: -1%

Results for COc1ccc2oc(C(=O)OCC(=O)Nc3ccc(OC)c(S(N)(=O)=O)c3)c(C)c2c1 ?
TRPML1 ag: 1; TRPML1 inh: 4; TRHR enhancer: 12; PTHR1 ag: 0%; TRHR agonist: 0; HEK293 tox: 4%

Results for Cc1cccc(Cn2ncc3c4sc(C)cc4n(C)c3c2=O)c1 ?
TRHR enhancer: 8; TRHR agonist: 0

How did Cc1cccc(CC(=O)c2c[nH]c3ccccc23)c1 do in these assays?
TRPML1 ag: 1; TRPML1 inh: 6; TRHR enhancer: 31*; PTHR1 ag: inactive; TRHR agonist: 1; HEK293 tox: 9%
